# According to PubChem BioAssay (NCATS):
# Results filed as inconclusive are left out. Where a call stands in place of a potency, no number is given. The source made the active and inactive calls. Calls come from the whole dose curve; as a rule, active = well fitted curve in the direction sought with a large enough effect; inconclusive = small, poorly fitted or top-dose-only effect, or another doubt; inactive = no such curve, though single readings can be large; an effect the other way counts as inactive or inconclusive.
# What was measured:
# [1] = test system: Zika virus NS2B-NS3 protease (unlinked); assay: Optimization of GU AMC qHTS for Zika virus inhibitors: Unlinked NS2B-NS3 protease assay (AID 1347151); details: recombinant ZIKV NS2B-NS3 protease, fluorogenic AMC substrate; series mostly up to 52.5 µM; note: nearly all actives have a fitted effect of over 80% in size
# Outline: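 Noncovalent complex of NS2B hydrophilic domain and NS3 protease domain, 25 nM final, in 10 mM Tris-HCl pH 8.0, 0.01% Tween 20. AMC fluorescence change over 15 min at room temperature was fitted to a 4-parameter Hill equation.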
# [2] = test system: Zika virus NS2B-NS3 protease; assay: Primary screen GU AMC qHTS for Zika virus inhibitors (AID 1347154); details: Zika NS2B-NS3 unlinked protease, AMC fluorogenic substrate; series mostly up to 54.1 µM; note: nearly all actives have a fitted effect of over 70% in size
# Outline: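 Unlinked Zika NS2B hydrophilic domain/NS3 protease domain noncovalent complex (25 nM final) in 10 mM Tris-HCl pH 8.0, 0.01% Tween 20, with AMC peptide substrate. Fluorescence (ex 340, em 450 nm) change over 15 min, room temperature; percent inhibition fitted to 4-parameter Hill equation.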
# [3] = target: N-terminal Xaa-Pro-Lys N-methyltransferase 1 (Homo sapiens) (UniProt Q9BV86); assay: qHTS Assay for Inhibitors of N-terminal methyltransferase 1 (NTMT1): LOPAC validation of the NTMT1 SAHH-coupled ThioGlo3 Assay (AID 1347143); details: recombinant NTMT1, SAHH-coupled ThioGlo3 fluorescence; series mostly up to 114 µM; note: nearly all actives have a fitted effect of over 70% in size
# Outline: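 Fluorescence read-out (excitation 340nm, emission 450nm) of SAH-derived thiol, measured via SAHH coupling and ThioGlo3, taken immediately and after a 30 min room-temperature reaction, then normalized to the background read. Enzyme: NTMT1 at 125nM; cofactor SAM 100uM in the added reagent.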
# [4] = qHTS of pediatric cancer cell lines to identify multiple opportunities for drug repurposing: Confirmatory screen for OHS-50 cells (AID 1347128); details: OHS-50 osteosarcoma cells viability; series mostly up to 45.9 µM;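 note: potency is the fitted concentration of half-maximal effect; compound exposure lasted 48 h at 37 degrees C; nearly all actives have a fitted effect of over 55% in size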
# Outline: (§1)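 Cells (500-1,000/well) in growth media were settled 5 h at 37 degrees C, then given compounds for 48 h. Viability was read as CellTiter-Glo luminescence. Primary runs used MIPE at 11 points (0.78 nM-46 µM) and NPC at 8 points (0.59 nM-46 µM); follow-ups used 11 points.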
# [5] = qHTS of pediatric cancer cell lines to identify multiple opportunities for drug repurposing: Confirmatory screen for SK-N-SH cells (AID 1347129); details: SK-N-SH neuroblastoma cell viability; series mostly up to 46.1 µM;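 note: potency is the fitted concentration of half-maximal effect; cells exposed to compound for 48 h before viability read; nearly all actives have a fitted effect of over 60% in size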
# Outline: as §1
# [6] = Confirmatory screen GU Rhodamine qHTS for Zika virus inhibitors qHTS (AID 1347157); details: purified enzyme assay, Rhodamine110 substrate fluorescence, 15 min; note: potency is the fitted concentration of half-maximal effect; nearly all actives have a fitted effect of over 70% in size
# Outline: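 Percent inhibition derives from the 15-min fluorescence change (ex 480, em 540 nm), normalized to no-enzyme and no-inhibitor wells. Reactions contained 25 nM NS2B-NS3 complex and 1.5 microM substrate in 10 mM Tris-HCl pH 8.0.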
# Sequence of N-terminal Xaa-Pro-Lys N-methyltransferase 1 (Homo sapiens) (Q9BV86 whole entry, looked up): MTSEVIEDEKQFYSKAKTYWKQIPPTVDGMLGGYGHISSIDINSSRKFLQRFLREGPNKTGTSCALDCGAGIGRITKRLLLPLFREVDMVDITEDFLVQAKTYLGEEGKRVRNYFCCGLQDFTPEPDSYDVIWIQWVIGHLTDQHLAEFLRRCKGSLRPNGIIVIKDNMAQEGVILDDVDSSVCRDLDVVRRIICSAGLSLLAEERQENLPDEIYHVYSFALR
compound,measurement,setting,value
Cc1ncsc1CCCl,outcome,[1],inactive
same,Potency,[2],inactive
CC(C)C[C@H](CN)CC(=O)O,Potency,[2],inactive
CC1(C)C(C=C(Cl)Cl)C1C(=O)OC(C#N)c1cccc(Oc2ccccc2)c1 (centres undefined),Potency,[2],inactive
CN1C(=O)CCS(=O)(=O)C1c1ccc(Cl)cc1 (centres undefined),outcome,[3],inactive
same,outcome,[1],inactive
same,Potency,[2],inactive
CC(C)c1cccc(C(C)C)c1O,outcome,[3],inactive
same,outcome,[1],inactive
same,Potency,[2],inactive
C[C@H](N)C(=O)c1ccccc1,Potency,[2],inactive
O=C(CCCN1CCC2(CC1)C(=O)NCN2c1ccccc1)c1ccc(F)cc1,outcome,[3],inactive
NCCc1ccc(O)cc1,outcome,[3],inactive
same,outcome,[1],inactive
same,Potency,[2],inactive
COc1cccc2c1C(=O)c1c(O)c3c(c(O)c1C2=O)C[C@@](O)(C(=O)CO)CC3OC1CC(N2CCOC(OC)C2)C(O)C(C)O1 (some centres undefined),Potency,[4],23.3 nM (active)
same,Potency,[5],23.5 nM (active)
same,Potency,[2],inactive
CC(=O)OCC1=C(C(=O)O)N2C(=O)[C@@H](N)[C@H]2SC1,Potency,[6],22100 nM (active)
